Screens as filed in PubChem.
IDE act: IDE (human) activation, cell-based | HEK cells, FAbeta-B cleavage, fluorescence polarization; 0% vehicle, 100% cell-free pure enzyme wells | activation, % at 5.96 µM | 340,000 tested, 0.073% active | AID 493087;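 active = activation above the mean of all tested compounds plus 3 SD, set per screening campaign, cut at about 17% in these data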
GLD-1 TGE inh: GLD-1-TGE RNA interaction inhibition (C. elegans); Q17339; 320,000 tested, 0.44% active; inhibition, % at 5.96 µM; purified GLD-1 + fluorescein TGE RNA, fluorescence polarization;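 active = percent inhibition above a per-plate cutoff, the plate mean of test compounds plus 3 SD, cut at about 30% in these data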;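 also: 0% = DMSO wells with GLD-1 and probe and 100% = wells lacking GLD-1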
MCL1-BIM inh: MCL1-BIM-BH3 interaction inhibition (human); 320,000 tested, 0.68% active; GST-MCL1 / FITC-Bim-BH3 fluorescence polarization; AID 2057; Q07820; inhibition, % at 10.9 µM;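 active = inhibition above the mean inhibition of all tested compounds plus 3 SD, set per campaign, cut at about 40% in these data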;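 also: 0% = DMSO wells and 100% = unlabeled Bim-BH3 peptide control; higher means more loss of mP so more displacement of Bim peptide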
Target sequence (Q07820 whole entry, looked up): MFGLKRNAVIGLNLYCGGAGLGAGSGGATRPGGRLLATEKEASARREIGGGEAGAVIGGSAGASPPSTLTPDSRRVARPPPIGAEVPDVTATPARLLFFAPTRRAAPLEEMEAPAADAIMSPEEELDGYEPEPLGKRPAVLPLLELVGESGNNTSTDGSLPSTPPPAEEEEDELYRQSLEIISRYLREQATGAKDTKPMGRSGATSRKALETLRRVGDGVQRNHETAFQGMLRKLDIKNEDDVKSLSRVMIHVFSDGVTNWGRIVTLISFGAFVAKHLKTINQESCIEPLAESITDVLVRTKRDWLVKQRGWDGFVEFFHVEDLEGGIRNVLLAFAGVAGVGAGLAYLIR
MEX-5 binding: C. elegans MEX-5 TCR-2 RNA binding activity. AID 1832. 300,000 tested, 0.38% active. Q9XUB2. activity score (negative = inhibition of binding), % at 10 µM. MEX-5/FITC-TCR2 RNA binding, fluorescence polarization; active compounds read low;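 active = inhibition past about -25% in most replicates, and total fluorescence under double the plate's negative control median, limit read from the data; inconclusive = replicates evenly split on the limit, or fluorescence at least double controls; inactive = too little inhibition in most replicates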;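 also: 0% = DMSO and -100% = 5 µM competing unlabeled TCR2 RNA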
IDE cell inh: inhibitors of human insulin-degrading enzyme in cells. HEK cells, FAbetaB cleavage, fluorescence polarization. inhibition, % at 5.59 µM. 320,000 tested, 0.41% active. AID 434962;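 active = percent inhibition above the average of all tested compounds plus 3 SD, set per screening campaign, cut at about 16% in these data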;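 also: IDE supplied by intact live HEK cells; FP after avidin binding of uncleaved biotin substrate so inhibition keeps polarization high; 0% = DMSO wells and 100% = 60 µM reference IDE inhibitor Ii1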
BCLXL inh: Bcl-xL (human) inhibition. Q07817. GST-Bcl-xL / FITC-Bim BH3 peptide fluorescence polarization. inhibition, % at 10.9 µM. 320,000 tested, 0.7% active;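 active = inhibition above the mean of all tested compounds plus 3 SD, cutoff set per campaign, cut at about 30% in these data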;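 also: 0% = DMSO wells and 100% = unlabeled Bim-BH3 peptide competitor; inhibitors lower millipolarization by displacing the labeled peptide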
Target sequence (Q07817 whole entry, looked up): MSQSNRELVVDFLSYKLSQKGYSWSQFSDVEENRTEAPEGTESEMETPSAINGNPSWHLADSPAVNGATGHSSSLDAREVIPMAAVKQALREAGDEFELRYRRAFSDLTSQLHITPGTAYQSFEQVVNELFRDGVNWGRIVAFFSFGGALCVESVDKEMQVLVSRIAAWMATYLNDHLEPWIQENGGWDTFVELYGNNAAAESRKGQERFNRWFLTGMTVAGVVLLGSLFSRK
Bcl-xL conf: counter-screen for MCL1 inhibitors: confirmation of human Bcl-xL inhibitors. inhibition, % at 10.9 µM. 1,700 tested, 54% active. shares compounds with MCL1-BIM inh. GST-Bcl-xL / FITC-Bim BH3 peptide FP binding;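 active = inhibition above a cutoff equal to the mean inhibition of all tested compounds plus 3 SD, cut at about 30% in these data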;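 also: 0% = DMSO wells and 100% = unlabeled Bim BH3 control peptide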
MCL1 BIM confirm: confirmation of human MCL1 and BIM-BH3 interaction inhibitors; AID 2168; shares compounds with MCL1-BIM inh; 1,700 tested, 61% active; inhibition, % at 10.9 µM; GST-MCL1 / FITC-Bim-BH3 fluorescence polarization;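 active = inhibition above the average of all tested compounds plus 3 SD, cut at about 40% in these data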;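 also: 0% = DMSO wells and 100% = unlabeled Bim-BH3 control peptide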
The depositor's hits bear a star; u = inconclusive; x = not tested or not shown; + = active, no number. Shown are actives, neighbours in structure and some others; about 1.5% of the full set was active somewhere.

SMILES	IDE act	GLD-1 TGE inh	MCL1-BIM inh	MEX-5 binding	IDE cell inh	BCLXL inh	Bcl-xL conf	MCL1 BIM confirm
CCn1cc(C(=O)NN)c(=O)c2cc(F)c(N3CCOCC3)cc21	0	-7	41*	0	-2	7	15	29
CC1(C)CC(=O)/C(=C(\O)Cc2ccccc2)C(=NCCCCCC(=O)O)C1	-1	5	0	1	-1	3	x	x
Cc1cc[n+](-c2[nH]c(=O)sc2/C=N/NC([S-])=Nc2ccccc2)cc1	7	116*	164*	-21	0	139*	128*	128*
CN1Cc2c(N3CCOCC3)nc(SCCC#N)c(C#N)c2CC1(C)C	6	8	3	-1	2	7	x	x
CCC1C/C(=C/c2ccco2)C(=O)/C(=C/c2ccco2)C1 (stereo not given)	x	-31	-76	x	-5	-35	x	x
O=C1CCCC2=C1C(c1ccco1)Nc1ccc3ccccc3c12 (stereo not given)	3	9	67*	-3	-1	25	28	78*
CC1(C(=O)O)CCC(C(=O)Nc2ccc(OC(F)(F)Cl)cc2)C1(C)C (stereo not given)	3	-4	1	2	5	4	x	x
CNC(=S)N1N=C(c2ccc(Br)cc2)CC1c1ccc(Br)cc1 (stereo not given)	4	4	1	2	4	5	x	x
COCc1cc(CN(C)C(=O)c2oc3c(F)cccc3c2C)[nH]n1	2	-2	2	0	0	5	x	x
COc1ccc(/C=C2\CCc3c2nc2ccccc2c3C(=O)O)cc1OC	-4	117*	86*	-5	-5	99*	17	12
Cc1cc(N/N=C/c2c[nH]c3ccccc23)c2ccccc2n1	3	0	-3	0	-1	0	x	x
CCSC1=N/C(=C\c2ccc(-c3ccccc3[N+](=O)[O-])o2)C(=O)S1	0	48*	90*	-7	-2	74*	120*	141*
Cn1nc(C(=O)NCCCN2CCCCC2)c2c1-c1ccccc1SC2	4	-4	5	2	1	4	x	x
N#CC(C#N)=C1C=CC=CN1/C(=C\c1ccccc1Cl)C(=O)c1ccccc1	-5	26	43*	x	0	51*	x	x
Cc1ccc(NC(=O)CN(C)C(=O)Cc2ccc(Cl)cc2Cl)cc1	6	-2	1	3	-3	2	x	x
COc1ccc(OC)c(NC(=O)CSc2nnc(NC(=O)c3ccco3)s2)c1	2	4	2	-2	-5	3	x	x
O=C(CN1C(=O)COc2ccc(S(=O)(=O)N3CCCCCC3)cc21)NCc1ccc(F)cc1	4	5	-3	3	2	-4	x	x
Cc1ccccc1COC(=O)c1nn(-c2ccccc2)nc1N	2	-2	-8	3	-4	0	x	x
Cc1ccnc(N2C(=O)c3cccc4c([N+](=O)[O-])ccc(c34)C2=O)c1	-3	77*	103*	-21	16	88*	82*	119*
CCOC(=O)CNC(=O)c1cccnc1Oc1ccc(Cl)cc1	7	-3	4	-1	6	4	x	x
O=C(N/N=C/c1ccc(-c2ccccc2C(=O)O)o1)c1cccs1	-6	6	71*	-11	-4	28	40*	73*
CCc1cc(=O)oc2cc(C)c(CN3CCCC(C)C3)c(O)c12 (stereo not given)	-4	10	47*	1	-2	24	25	18
O=C(Oc1ccc(F)cc1)c1cccnc1	4	-1	1	1	3	1	x	x
N#CC1=C(N)Oc2ccc3ccc(O)cc3c2C1c1cccnc1 (stereo not given)	5	3	5	-2	-2	9	x	x
O=C1c2cccc(O)c2C(=O)c2c(O)cccc21	x	92*	158*	-5	-5	119*	81*	97*
SMILES	IDE act	GLD-1 TGE inh	MCL1-BIM inh	MEX-5 binding	IDE cell inh	BCLXL inh	Bcl-xL conf	MCL1 BIM confirm
COc1ccc(N=Nc2nc3ccc(Br)cc3n2C)cc1	28*	176*	+	-50*	-9	+	88*	116*
NC(=O)c1c(NC(=O)C2CC=CCC2C(=O)O)sc2c1CCCCC2 (stereo not given)	3	2	41*	0	1	27	20	20
Cc1oc(/N=C/c2ccc(O)cc2O)c(C#N)c1C	-2	53*	65*	u	2	64*	57*	65*
Cc1cc2nc3ccc(N(C)C)cc3nc2cc1N	-4	41*	126*	-28*	9	120*	128*	143*
Cc1cc(/C=C(\C#N)c2nc3ccccc3[nH]2)c(C)n1C	1	133*	122*	-28*	-1	110*	127*	149*
CC1(C)CC(=O)C(C=Nc2ccc(C(=O)c3ccccc3)cc2N=CC2=C(O)CC(C)(C)CC2=O)=C(O)C1	6	104*	80*	-5	6	67*	6	16
CC(C)(C)C(=O)NC(=S)NNC(=O)c1ccc(-c2ccccc2)cc1	4	2	-4	0	2	1	x	x
Cc1nc2ccccc2c(=O)n1/N=C/c1ccc(O)c(O)c1O	-8	7	69*	-52*	-7	22	26	67*
N#C/C(=C\c1ccc(O)c(O)c1)C(=O)NCCc1ccccc1	-13	3	42*	x	16	4	31*	45*
O=c1[nH]c(-[n+]2ccccc2)c(/C=N/NC([S-])=Nc2ccccc2)s1	9	143*	183*	-82*	1	164*	110*	127*
COc1ccc(NC(=O)c2cccc(N3C(=O)c4ccc(C(=O)Nc5ccc(OC)c(O)c5)cc4C3=O)c2)cc1O	-3	7	12	-1	-2	14	x	x
O=C(CC1CC2CCC1C2)NCCc1ccc(Cl)cc1 (stereo not given)	1	3	-4	0	1	1	x	x
CC(=O)Oc1ccc2c(c1)O/C(=C\c1ccncc1)C2=O	2	93*	151*	u	5	126*	90*	115*
NS(=O)(=O)c1ccc(CNC(=O)c2cc(-c3cccnc3)nc3ccc(Cl)cc23)cc1	-1	1	0	1	3	-6	x	x
Cc1cccc(S(=O)(=O)C(C#N)c2nc3ccccc3nc2N2CCCC2)c1 (stereo not given)	2	13	11	-9	2	26	x	x
O=C(N/N=C\c1c(O)ccc2ccccc12)c1ccc(O)cc1	0	-8	10	-10	2	-5	x	x
CCN(CC(=O)Nc1c(F)cccc1F)C(=O)c1ccc2ccccc2n1	-2	-6	0	1	-5	3	x	x
